Source: the supplement of paper PMC6555819

Columns and labels:
Experiment in all cases: PBM binding z-score (relative to random genomic background probes); higher = stronger binding; sequences stand for … in GC…GCGATTGACAGCGTAGAATGAAGG
[1] = system: FXR:RXRa (NR concentration 270 nM, RXRa partner concentration 90 nM)
Method in brief: (§1)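 Custom Agilent 4×180K protein-binding microarrays carried double-stranded probes. Their 34-nt variable regions held direct-repeat seeds, single-nucleotide variants, half-site ablations and random human genomic background sequences. Arrays were incubated 1 h with ligand-free nuclear receptor dimers in PBS pH 7.4, 2% milk, 0.02% Triton X-100, 1 mM DTT, 0.2 mg/mL BSA and 0.4 mg/ml salmon testes DNA. Antibodies against each partner (one per run) detected binding, and scanned fluorescence was regression-normalized. Binding z-scores use random background probes as reference.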

[2] = system: LXRa:RXRa (NR concentration 270 nM, RXRa partner concentration 90 nM)
Method in brief: as §1

[3] = system: LXRa homodimer (NR concentration 270 nM)
Method in brief: as §1

[4] = system: LXRb:RXRa (NR concentration 270 nM, RXRa partner concentration 90 nM)
Method in brief: as §1

[5] = system: LXRb homodimer (NR concentration 270 nM)
Method in brief: as §1

[6] = system: PPARa:RXRa (NR concentration 270 nM, RXRa partner concentration 90 nM)
Method in brief: as §1

[7] = system: PPARg:RXRa (NR concentration 180 nM, RXRa partner concentration 90 nM)
Method in brief: as §1

[8] = system: PPARg:RXRa 270nM:90nM, anti-RXR (NR concentration 270 nM, RXRa partner concentration 90 nM)
Method in brief: as §1

[9] = system: PPARg:RXRa 30nM:10nM, anti-RXR (NR concentration 30 nM, RXRa partner concentration 10 nM)
Method in brief: as §1

[10] = system: PPARg:RXRa 90nM:30nM, anti-RXR (NR concentration 90 nM, RXRa partner concentration 30 nM)
Method in brief: as §1

Sequence | PBM binding z-score [1] | PBM binding z-score [2] | PBM binding z-score [3] | PBM binding z-score [4] | PBM binding z-score [5] | PBM binding z-score [6] | PBM binding z-score [7] | PBM binding z-score [8] | PBM binding z-score [9] | PBM binding z-score [10]
CGTCACAGTTCAACTAAGGTAACGTAAAGCACGC | 3.5 | 3.37 | 1.17 | 2.07 | 0.36 | 3.14 | 1.61 | 1.49 | 0.576 | 0.859
CCGACTGGGGAAGAAAGGTTACCATACCATCCGG | 0.169 | 0.579 | -0.0766 | 0.683 | -0.64 | 2.22 | 1.84 | 3.17 | 1.15 | 2.6
CTACCAAGGTGAACAAGGTCGTTTATTACTATTC | 1.5 | 1.78 | 0.765 | 2.61 | -0.00441 | 2.46 | 1.06 | 1.2 | 0.0871 | 0.818
ATATGTAGGTTACATCCGGGTCAGTCAGGCTATG | 1.08 | 2.95 | 0.519 | 1.74 | 0.572 | 3.66 | 5.53 | 4.69 | 2.14 | 3.86
ACAGACAGGTGCGTGAAGGTAACTCAGCTGGACG | -0.446 | -0.525 | -0.81 | -0.869 | -0.883 | -0.268 | 0.476 | -0.586 | -0.564 | -0.492
ACAGACAGGTGGTGAAGGTAACTCAGGCTATCAT | -0.0169 | -0.306 | -0.324 | -0.0742 | -0.476 | -0.288 | 0.473 | -0.194 | -0.095 | -0.321
CCTCTGAGGACAACAGGAGGTCAGAGCTGCCAGA | 1.9 | 2.12 | 1.95 | 1.33 | -0.394 | 1.88 | 0.389 | 0.288 | -0.556 | -0.276
ACTAGCAGGCCAAGTGTGGGTCACTCAAACAAAG | -0.167 | 0.206 | -0.486 | 0.691 | -0.959 | 2.19 | 0.66 | 1.38 | -0.102 | 0.685
CCTAGTTGGTCAGGAGGTCACAGACCGGATATGA | 4.08 | 3.46 | 1.53 | 3.38 | 0.251 | 4.41 | 3.79 | 4.28 | 1.81 | 3.37
CCTCGGAGTACAACAGGAGGTCAGAGCTGCCAGA | 0.85 | 1.93 | 1.79 | 1.35 | -0.438 | 1.92 | 0.371 | 0.479 | -0.324 | -0.0827
CTCGAAAGGTCGTGCTCAGGCGAGTATACCAAAC | 5 | 3.56 | -0.183 | 2.93 | -0.132 | 5.03 | 2.05 | 3.49 | 0.448 | 1.95
GATACAGGGTCAGCTAGAGGCCATAGTATGGAAA | 4.67 | 3.04 | -0.128 | 2.94 | -0.352 | 4.53 | 4.05 | 3.34 | 0.897 | 2.51
TCTATTAGTTGATTAGGACAACCGAAACAGCGGA | 0.957 | 0.808 | 0.615 | 0.807 | 1.17 | 0.875 | 0.378 | 2.18 | 4.26 | 3.32
GAACCAAGGTGAATAGGTCGTTGATGAGTAGGCG | 0.855 | 0.803 | -0.0902 | 0.55 | -0.922 | 2.46 | 1.74 | 1.97 | 0.275 | 1.25
GCGACTGGGGCTAAGCAGGTTACCATAAGGTTGG | -0.407 | -0.415 | -0.836 | -0.00625 | -0.83 | 0.342 | 0.147 | -0.288 | -0.707 | -0.68
GCTATTAGTTGAAAGGGCAACCGAATGATTCTCG | 0.555 | 0.733 | 0.435 | 0.971 | 0.134 | 2.33 | 2.9 | 4.29 | 2.39 | 4.05
ATCTCTAGGTAAAGATAGTTCAATGAATGCAAAT | 0.446 | 4.83 | 1.09 | 1.44 | 0.777 | 1.15 | 1.03 | 0.735 | 0.381 | 0.638
TCATATGGGTAAATGCTAGGTGAAAGTCCGATCT | 0.03 | 0.212 | 0.0774 | 0.31 | -0.359 | 0.897 | 0.667 | 1.71 | 2.1 | 1.91
GATACAGGGTCAGCTAAAGGCCAGAGTATGGAAA | 4.35 | 2.74 | -0.339 | 2.43 | -0.758 | 4.67 | 4.07 | 3.58 | 0.882 | 2.24
ACAGACAGGTGAGTGAAAGTAACTCAGCTGGACG | 0.0251 | 0.239 | -0.514 | -0.461 | -0.641 | -0.0542 | 0.742 | -0.29 | -0.67 | -0.542
GATACAGGCTCAGCTAGAGGCCAGAGTATGGAAA | -0.845 | -1.13 | -0.652 | -1.25 | -1.62 | -1.21 | 0.137 | -0.746 | -0.505 | -0.667
CCGACTGGGGCATAAGGTTACCTTAAGCCAGCCC | 0.144 | 2.16 | -0.305 | 0.631 | -1.36 | 1.9 | 2.04 | 3.18 | 0.872 | 2.64
CCGAGTAGGTTATGGGGCATTCAAGCAACGGTGA | 0.071 | 0.506 | -0.128 | 0.732 | 0.278 | 2.1 | 3.82 | 4.64 | 2.45 | 4.67
CCTAGCAGGGCAGGGTCACTCAAGCATTTCGCTT | 2.68 | 2.17 | -0.361 | 2.12 | -1.22 | 3.32 | 1.4 | 2.37 | -0.0964 | 1.47
